An excerpt weighted towards active compounds, which were near 2.8% of everything screened.
PAFAH1B3 FP inh = PAFAH1B3 (human) inhibition; Q15102; recombinant PAFAH1B3, FP-rhodamine probe, fluorescence polarization; inhibition, % at 3.39 µM; 0.28% of 340,000 active;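 active means inhibition above the screen-wide average of all tested compounds plus 3 SD, cut at about 25% in these data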
PAFAH2 inh = PAFAH2 (human) inhibition; Q99487; recombinant PAFAH2, FP-rhodamine activity probe, fluorescence polarization; inhibition, % at 3.39 µM; 0.99% of 340,000 active; AID 492956;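 active means inhibition above the mean over all tested compounds plus 3 SD, cut at about 30% in these data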;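 further: inhibitors block probe labeling of enzyme so polarization drops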
PAFAH1B2 inh = blocks human PAF acetylhydrolase 1b catalytic subunit 2; P68402; recombinant PAFAH1B2, FP-rhodamine activity probe, fluorescence polarization; inhibition, % at 3.39 µM; 1.2% of 340,000 active;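 active means inhibition above the mean of all tested compounds plus 3 SD, cut at about 24% in these data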
DAGLB inh = diacylglycerol lipase beta (human) inhibition. Q8NCG7. HEK293T DAGLB membrane lysate, EnzChek fluorogenic substrate. inhibition, % at 5.17 µM. 0.059% of 340,000 active. AID 504411; in the data active means inhibition above about 34%
HTRA1 inhibitor = inhibitors of human serine peptidase HTRA1 | AID 504803 | inhibition, % at 5.96 µM | 0.5% of 340,000 active | recombinant HTRA1, FP-rhodamine activity-based probe, fluorescence polarization; in the data active means inhibition above about 36%
pPAFAH FP inh = pPAFAH (human) enzyme inhibition | Q13093 | recombinant pPAFAH, FP-rhodamine probe fluorescence polarization | inhibition, % at 3.39 µM | 1.5% of 330,000 active | AID 463082;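 active means inhibition above the mean inhibition across the screen plus 3 SD, cut at about 25% in these data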;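 further: inhibitors block binding of the rhodamine activity-based probe so polarization drops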
Hits are given with their value; . = inactive; / = no result given.

SMILES | PAFAH1B3 FP inh | PAFAH2 inh | PAFAH1B2 inh | DAGLB inh | HTRA1 inhibitor | pPAFAH FP inh
CCN(CC(=O)Nc1c(F)cccc1F)C(=O)CNC(=O)C1CCCCC1 | . | . | . | . | . | .
COc1cc(/C=C/C(=O)OCC(=O)Nc2ccc(S(N)(=O)=O)cc2)ccc1O | . | . | . | . | . | .
COc1ccc(N(C(=O)c2ccco2)C(C(=O)NC2CCCC2)c2ccccc2)cc1 (stereo not drawn) | . | . | . | . | . | 34
CCc1ccc2c(c1)C1(NN=C(c3cccc4ccccc34)S1)C(=O)N2 (stereo not drawn) | . | . | . | . | 55 | .
O=C1CC(CSc2ccc(Cl)cc2)=NN1 | / | / | / | / | / | .
O=C(O/N=C/c1ccc2c(c1)OCO2)c1ccccc1Cl | / | / | / | / | / | 37
Cn1cccc1-c1cc(C(=O)N/N=C/c2ccccc2Cl)[nH]n1 | . | . | . | . | . | .
O=C(CSc1ccccc1)N1CCN(C(=O)c2ccco2)CC1 | . | . | . | . | . | .
O=c1oc2ccccc2cc1-c1nc2ccccc2o1 | . | . | . | . | . | .
O=C1c2ccccc2C(=O)C12OC2c1cccc2ccccc12 (stereo not drawn) | 65 | . | . | . | . | .
N#Cc1ccccc1NC(=O)CSc1nnc(-c2ccc(F)cc2)n1-c1ccccc1 | . | . | 26 | . | . | /
O=C(CSc1nnc(SCc2cccc3ccccc23)s1)N/N=C/c1c[nH]c2ccccc12 | . | . | 26 | . | . | .
Cc1cccc(N2CCN(C(=O)n3ccnc3)CC2)c1C | . | . | . | . | . | 33
O=C(O)c1cccc(S(=O)(=O)Nc2ccccc2Oc2ccccc2)c1 | / | / | / | . | . | /
CCc1ccc(C(=O)OCC(=O)NC2CCCC2)cc1 | . | 82 | . | . | . | 30
COC(=O)c1ccc(N2CCc3ccccc32)c([N+](=O)[O-])c1 | . | . | . | . | . | 25
CCCCCC(=O)NCc1c(C(F)(F)F)nn(C)c1N1CCOCC1 | . | . | . | . | . | .
COc1ccc(-c2cn(CCC(=O)NCc3ccc(C)cc3)c(CCN)n2)cc1 | . | . | . | . | . | .
CCc1ccccc1NC(=O)c1cc(=O)c2ccccc2o1 | . | . | . | . | . | .
O=C(NCCCN1CCOCC1)c1ccc(Sc2cccc(Cl)c2)c([N+](=O)[O-])c1 | . | . | . | . | . | 31.7
CC(C)(C)c1ccc(C(=O)NN2C(=O)CSC2=S)cc1 | . | . | 25 | . | . | .
Nc1nc(Cl)c(N)c(NCC2(CO)CC(CCc3ccccc3)C2)n1 (stereo not drawn) | . | . | . | . | . | /
O=C(COC(=O)CCC1CCCC1)Nc1ccccc1Br | . | . | . | . | . | 34.1
COC(=O)C1=C(CSc2nc3c(cc2C#N)CN(C)CC3)OC(N)=C(C#N)C1c1ccc(F)cc1 (stereo not drawn) | . | . | . | . | . | 26
O=C1C=C(O)c2c(O)cccc2C1=O | / | / | / | / | / | 26.6
SMILES | PAFAH1B3 FP inh | PAFAH2 inh | PAFAH1B2 inh | DAGLB inh | HTRA1 inhibitor | pPAFAH FP inh
CCOc1ccc(-n2cc(-c3ccccc3)c3c(=S)nc[nH]c32)cc1 | . | . | . | . | . | 28
O=C1N[C@@H](Cc2c[nH]c3ccccc23)COC(=O)[C@H](Cc2ccc(F)cc2)C/C=C\C[C@H]1CC(=O)N(CCO)Cc1ccccc1 | . | . | . | . | . | .
Cc1nnc(SCC(=O)N(Cc2ccccc2)C(C)(C)C)[nH]c1=O | . | . | 25 | . | . | .
O=Cc1ccc(N2N=C(c3ccccc3)CC2c2ccccc2)cc1 (stereo not drawn) | . | . | . | . | . | 30
CCN(Cc1ccccc1)C(=O)COC(=O)c1cc(S(=O)(=O)Nc2ccccc2OC)ccc1O | . | . | 32 | . | . | .
O=C(NCc1ccc2c(c1)OCO2)C1CC(=O)N(CCc2ccc(Cl)cc2)C1 (stereo not drawn) | . | . | . | . | . | .
COc1cc(C2C3=C(COC3=O)Oc3cc4c(cc32)OCO4)cc(OC)c1O (stereo not drawn) | . | . | . | . | . | /
CC(C)C(OC(=O)CN1C(=O)c2ccccc2C1=O)C(=O)NC1CCCCC1 (stereo not drawn) | . | . | . | . | . | .
COc1cc(N)c(C(=O)c2nccc3cc(OC)c(OC)cc23)cc1OC | . | . | . | . | . | .
Cc1ccc2sc(C)cc(=O)c2c1 | . | . | . | . | . | /
COc1ccc(NS(=O)(=O)c2ccc(C)c(C(=O)NC3CCN(Cc4ccccc4)CC3)c2)cc1 | . | . | . | . | . | 26

From PubChem BioAssay
